Test results reported in PubChem BioAssay (Tox21).
Results filed as inconclusive are left out. Entries that show only a call come without a potency. Where a structure was tested more than once in an assay, its records may differ in their call. Activity calls are given as the source filed them. Unless noted, the call rests on the fitted dose curve.

What was measured:
[1] = target: Gonadotropin-releasing hormone receptor (Homo sapiens) (UniProt P30968); assay: Human gonadotropin-releasing hormone receptor (GnRHR) small molecule agonists, calcium flux assay in GnRHR-HEK293 cells (AID 1920063); further: nearly all actives have a fitted effect of over 35% in size
How it was run: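 Agonist activity was measured as intracellular calcium flux in HEK293 cells engineered to stably express human GnRHR. After dye loading for 1 hour at 37 C, compounds in DMSO were added and fluorescence was followed for 3 minutes.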

[2] = target: KiSS-1 receptor (Homo sapiens) (UniProt Q969F8); assay: Human kisspeptin (KISS1R) small molecule agonists, calcium flux assay in KISS1R-HEK293 cells (AID 1920064; active means well fitted activation curve with a large enough effect in the repeat runs)
How it was run: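 Agonist activity is monitored as intracellular calcium rise in engineered HEK293 cells carrying human KISS1R. Cells are dye-loaded for 1 h at 37 C before compound addition, and fluorescence is recorded for 3 min.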

[3] = G protein-coupled receptor (GPCR) small molecule agonists, calcium flux assay: HEK293 wild type cell line counter screen (AID 1920065)
How it was run: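 Seed cells, incubate 18 h (37 C, 5% CO2); add calcium dye, 1 h at 37 C; pin-transfer compounds, ATP control or DMSO; read fluorescence 480/540 nm each second for 3 min.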

[4] = p53 small molecule agonists, cell-based qHTS assay with human liver microsomes: qHTS cell viability counter screen (AID 1963579); further: nearly all actives have a fitted effect of over 45% in size
How it was run: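 Tox21 library compounds, delivered from DMSO stocks, were tested on p53RE-bla cells together with 0.5 mg/mL human liver microsomes and 0.5 mg/mL NADPH (final) over 16 h at 37 C; CellTiter-Glo luminescence served as the cytotoxicity measure.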

[5] = p53 small molecule agonists, cell-based qHTS assay with rat liver microsomes: qHTS cell viability counter screen (AID 1963580); further: nearly all actives have a fitted effect of over 45% in size
How it was run: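 Cytotoxicity counter screen: intracellular ATP measured by CellTiter-Glo luminescence in the same wells as the beta-lactamase reporter read, on HCT-116 p53RE-bla cells exposed 16 h at 37 C to compounds with rat liver microsomes and NADPH, each 0.5 mg/mL final.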

[6] = p53 small molecule agonists, cell-based qHTS assay: qHTS cell viability counter screen (AID 1963581); further: nearly all actives have a fitted effect of over 45% in size; further: potency means the concentration at half of the fitted maximal effect
How it was run: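 Viability was counter-screened in parallel with the p53 agonist reporter by measuring intracellular ATP luminescence in the same HCT-116 p53RE-bla wells after 16 h compound treatment at 37 C.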

[7] = target: 5-hydroxytryptamine receptor 2A (Homo sapiens) (UniProt P28223); assay: 5-hydroxytryptamine receptor 2A (HTR2A) small molecule antagonists, cell-based qHTS assay (AID 1963586); further: nearly all actives have a fitted effect of over 45% in size; further: potency means the concentration at half of the fitted maximal effect
How it was run: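 CHO cells stably expressing human HTR2A were plated for 18 h at 37 C, then loaded with calcium dye for 1 h. Compounds were preincubated 5 min at room temperature before DOI (4 nM solution) was added. Kinetic fluorescence was read for 3 min.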

[8] = target: 5-hydroxytryptamine receptor 2A (Homo sapiens) (UniProt P28223); assay: 5-hydroxytryptamine receptor 2A (HTR2A) small molecule agonists, cell-based qHTS assay (AID 1963587); further: nearly all actives have a fitted effect of over 30% in size
How it was run: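 CHO cells stably expressing human HTR2A, plated 18 h, loaded with calcium dye 1 h at 37 C. Agonist mode: compounds added and intracellular calcium fluorescence recorded kinetically for 2 min at 1 sec intervals.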

[9] = target: Muscarinic acetylcholine receptor M1 (Homo sapiens) (UniProt P11229); assay: Cholinergic receptor muscarinic 1 (CHRM1) small molecule antagonists, cell-based qHTS assay (AID 1963588); further: nearly all actives have a fitted effect of over 40% in size
How it was run: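 Compounds were tested at 15 concentrations in three independent runs. Dye-loaded CHRM1-CHO cells were exposed 5 min at room temperature before stimulation by acetylcholine added at 50nM. Intracellular calcium was read kinetically on FDSS for 3 min.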

[10] = target: Muscarinic acetylcholine receptor M1 (Homo sapiens) (UniProt P11229); assay: Cholinergic receptor muscarinic 1 (CHRM1) small molecule agonists, cell-based qHTS assay (AID 1963589); further: nearly all actives have a fitted effect of over 35% in size
How it was run: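 Cells were plated and incubated 18 h at 37 C/5% CO2, loaded with calcium dye for 1 h at 37 C, then treated with compounds in DMSO. Fluorescence was recorded kinetically at 1 sec intervals.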

[11] = cAMP Responsive Elements (CRE) small molecule agonists, cell-based qHTS assay (AID 1963590)
How it was run: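 Cells carrying a CRE-driven beta-lactamase reporter (HEK 293T) are seeded, incubated overnight (18 h), and treated with test compounds for 3 h at 37 C; reporter activity is then detected with a FRET substrate after 2 h at room temperature.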

[12] = target: Beta-2 adrenergic receptor (Homo sapiens) (UniProt P07550); assay: Adrenergic beta2 receptor (ADRB2) small molecule antagonists, cell-based qHTS assay (AID 1963592); further: series mostly up to about 92 µM; nearly all actives have a fitted effect of over 50% in size
How it was run: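 Assay format: CHO-ADRB2 cells, 18-20hr seeding at 37C/5% CO2, then compound plus 1nM isoproterenol agonist mix for 0.5hr RT. Homogeneous time-resolved fluorescence cAMP detection after 1hr, expressed as 665/615 nm ratio.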

[13] = target: D(2) dopamine receptor (Homo sapiens) (UniProt P14416); assay: Dopamine D2 receptor (DRD2) small molecule agonists, cell-based qHTS assay (AID 1963594); further: nearly all actives have a fitted effect of over 35% in size; further: potency means the concentration at half of the fitted maximal effect
How it was run: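 HEK293 cells stably expressing human DRD2, pre-treated with PDE inhibitor Ro20-1724 (0.1 mM final) and compound 10 min at room temperature, then stimulated with NKH477 (200nM […]) for 30 min. cAMP read by HTRF (665/620 nm).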

[14] = target: D(2) dopamine receptor (Homo sapiens) (UniProt P14416); assay: Dopamine D2 receptor (DRD2) small molecule antagonists, cell-based qHTS assay (AID 1963595; active means well fitted inhibition curve with a large enough effect in the signal ratio in the repeat runs, with a control signal flat; the % refers to the signal ratio; further: potency means the concentration at half of the fitted maximal effect)
How it was run: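 HTRF cAMP read-out at 665 and 620 nm emission (340 nm excitation). Antagonist mode: compounds were tested against 12 nM quinpirole in DRD2-HEK293 cells, with 200 nM NKH477 raising cAMP and 0.1 mM Ro20-1724 blocking its breakdown.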

[15] = target: Beta-2 adrenergic receptor (Homo sapiens) (UniProt P07550); assay: Adrenergic beta2 receptor (ADRB2) small molecule agonists, cell-based qHTS assay (AID 1963593);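 further: CHO cells stably overexpressing human ADRB2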
How it was run: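 CHO cells stably over-expressing ADRB2 were plated overnight at 37C, then dosed with compounds plus a stimulation mix containing 100uM IBMX and 25uM Ro-20-1724 for 0.5hr at room temperature. cAMP was measured by HTRF competition, 1hr.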

[16] = p53 small molecule agonists, cell-based qHTS assay (AID 1963582; active means well fitted activation curve with a large enough effect in the signal ratio in the repeat runs, not every such curve was filed as active; the % refers to the signal ratio)
How it was run: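 Cells carrying a p53-responsive bla reporter are treated with test compounds for 16 h at 37 C; beta-lactamase activity is then detected with LiveBLAzer B/G FRET substrate after 2 h at room temperature.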

[17] = p53 small molecule agonists, cell-based qHTS assay with human liver microsomes (AID 1963577);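 further: p53 response element beta-lactamase reporter cells with liver microsomes plus NADPH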
How it was run: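 Metabolically competent format: test substances, human liver microsomes and NADPH (both 0.5 mg/mL final) incubated with p53RE-bla cells 16 h at 37 C. Beta-lactamase reporter signal then quantified by fluorescence.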

[18] = p53 small molecule agonists, cell-based qHTS assay with rat liver microsomes (AID 1963578)
How it was run: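 Each plate received p53RE-bla cells, then compound, then rat liver microsomes and NADPH (both 0.5 mg/mL final). Plates were held 16 h at 37 C, and beta-lactamase activity was detected with LiveBLAzer over 2 h.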

[19] = cAMP Responsive Elements (CRE) small molecule antagonists, cell-based qHTS assay (AID 1963591; active means well fitted inhibition curve with a large enough effect in the signal ratio in the repeat runs, not every such curve was filed as active; the % refers to the signal ratio)
How it was run: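 Cells (CRE-bla HEK 293T, DMEM with 10% dialyzed FBS and 25 mM HEPES) are seeded and incubated 18 h. Compounds are added with NKH477 agonist at 0.25 uM final for 3 h, then FRET substrate for 2 h.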

Sequence of Beta-2 adrenergic receptor (Homo sapiens) (P07550 whole entry, looked up): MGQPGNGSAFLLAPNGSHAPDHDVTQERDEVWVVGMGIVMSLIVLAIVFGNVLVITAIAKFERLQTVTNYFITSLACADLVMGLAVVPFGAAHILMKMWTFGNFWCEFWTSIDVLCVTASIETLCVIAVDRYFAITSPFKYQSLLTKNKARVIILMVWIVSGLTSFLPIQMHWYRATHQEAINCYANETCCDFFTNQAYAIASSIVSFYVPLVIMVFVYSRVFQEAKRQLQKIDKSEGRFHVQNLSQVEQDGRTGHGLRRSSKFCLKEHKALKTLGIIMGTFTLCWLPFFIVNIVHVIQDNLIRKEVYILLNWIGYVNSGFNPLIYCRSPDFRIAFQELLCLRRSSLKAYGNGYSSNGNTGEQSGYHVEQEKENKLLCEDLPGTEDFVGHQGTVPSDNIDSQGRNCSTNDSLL
Sequence of D(2) dopamine receptor (Homo sapiens) (P14416 whole entry, looked up): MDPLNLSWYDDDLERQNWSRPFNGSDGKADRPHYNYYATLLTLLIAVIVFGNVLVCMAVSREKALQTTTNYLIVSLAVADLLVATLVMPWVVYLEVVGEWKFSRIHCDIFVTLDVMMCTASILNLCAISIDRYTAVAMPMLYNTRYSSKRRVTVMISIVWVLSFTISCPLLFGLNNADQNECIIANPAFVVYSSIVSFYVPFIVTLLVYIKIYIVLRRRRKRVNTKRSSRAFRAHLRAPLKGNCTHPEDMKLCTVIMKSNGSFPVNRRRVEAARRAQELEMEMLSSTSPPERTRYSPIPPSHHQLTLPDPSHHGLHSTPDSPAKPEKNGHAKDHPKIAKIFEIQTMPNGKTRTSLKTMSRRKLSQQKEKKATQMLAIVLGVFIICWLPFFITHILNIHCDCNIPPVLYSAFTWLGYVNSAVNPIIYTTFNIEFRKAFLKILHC
Sequence of Muscarinic acetylcholine receptor M1 (Homo sapiens) (P11229 whole entry, looked up): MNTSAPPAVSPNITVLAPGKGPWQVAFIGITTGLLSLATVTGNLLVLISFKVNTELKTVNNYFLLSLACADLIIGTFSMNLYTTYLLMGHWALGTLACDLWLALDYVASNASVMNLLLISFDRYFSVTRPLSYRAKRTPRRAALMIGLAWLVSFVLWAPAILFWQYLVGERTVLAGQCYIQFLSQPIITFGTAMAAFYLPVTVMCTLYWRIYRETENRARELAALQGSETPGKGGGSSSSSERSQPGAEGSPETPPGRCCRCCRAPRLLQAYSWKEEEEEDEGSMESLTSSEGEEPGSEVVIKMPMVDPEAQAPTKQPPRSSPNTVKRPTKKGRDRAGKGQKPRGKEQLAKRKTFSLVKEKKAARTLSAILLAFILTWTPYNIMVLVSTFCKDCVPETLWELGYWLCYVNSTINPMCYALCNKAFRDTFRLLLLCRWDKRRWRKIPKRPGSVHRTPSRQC
Sequence of 5-hydroxytryptamine receptor 2A (Homo sapiens) (P28223 whole entry, looked up): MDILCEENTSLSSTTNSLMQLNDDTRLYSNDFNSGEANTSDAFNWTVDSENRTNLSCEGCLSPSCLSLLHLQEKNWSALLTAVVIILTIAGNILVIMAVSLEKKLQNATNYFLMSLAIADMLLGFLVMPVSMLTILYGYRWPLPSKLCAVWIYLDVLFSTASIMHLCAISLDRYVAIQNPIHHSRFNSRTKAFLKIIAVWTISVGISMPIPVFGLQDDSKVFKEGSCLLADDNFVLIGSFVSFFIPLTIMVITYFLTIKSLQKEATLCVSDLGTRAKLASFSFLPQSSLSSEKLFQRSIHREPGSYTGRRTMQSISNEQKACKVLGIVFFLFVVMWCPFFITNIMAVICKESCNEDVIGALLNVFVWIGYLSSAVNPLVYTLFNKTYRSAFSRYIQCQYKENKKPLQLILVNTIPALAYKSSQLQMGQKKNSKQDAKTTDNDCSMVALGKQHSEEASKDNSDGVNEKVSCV
Sequence of Gonadotropin-releasing hormone receptor (Homo sapiens) (P30968 whole entry, looked up): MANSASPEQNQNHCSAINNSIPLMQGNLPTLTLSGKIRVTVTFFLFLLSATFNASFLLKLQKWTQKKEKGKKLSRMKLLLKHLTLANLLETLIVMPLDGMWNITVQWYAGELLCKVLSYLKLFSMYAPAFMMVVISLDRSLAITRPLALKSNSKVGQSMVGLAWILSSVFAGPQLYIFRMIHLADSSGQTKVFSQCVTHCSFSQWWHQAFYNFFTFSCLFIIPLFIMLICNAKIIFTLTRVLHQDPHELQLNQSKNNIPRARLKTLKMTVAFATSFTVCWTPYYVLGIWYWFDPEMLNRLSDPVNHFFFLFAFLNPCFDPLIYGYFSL
Sequence of KiSS-1 receptor (Homo sapiens) (Q969F8 whole entry, looked up): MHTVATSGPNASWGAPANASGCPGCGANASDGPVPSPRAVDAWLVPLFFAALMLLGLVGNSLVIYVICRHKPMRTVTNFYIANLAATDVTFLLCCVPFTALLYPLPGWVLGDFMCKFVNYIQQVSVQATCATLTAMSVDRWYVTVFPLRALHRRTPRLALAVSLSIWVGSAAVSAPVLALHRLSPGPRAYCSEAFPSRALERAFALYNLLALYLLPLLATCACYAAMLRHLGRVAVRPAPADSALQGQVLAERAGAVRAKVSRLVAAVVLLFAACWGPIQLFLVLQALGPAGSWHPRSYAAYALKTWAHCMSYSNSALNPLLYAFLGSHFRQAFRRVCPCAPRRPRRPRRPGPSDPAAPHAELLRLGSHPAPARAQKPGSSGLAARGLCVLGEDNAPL

Structure (SMILES)	Potency [1]	Potency [2]	Potency [3]	Potency [4]	Potency [5]	Potency [6]	Potency [7]	Potency [8]	Potency [9]	Potency [10]	Potency [11]	Potency [12]	Potency [13]	Potency [14]	Potency [15]	Potency [16]	Potency [17]	Potency [18]	Potency [19]
COCCOC	inactive	inactive	inactive	inactive	inactive	2.75 µM (active)	inactive	inactive	inactive	inactive	inactive	inactive	inactive	inactive					
Clc1ccccc1CN1CCc2sccc2C1	inactive	inactive	inactive								inactive	inactive	inactive	inactive	inactive				
CC(C)c1nnc2ccc(-c3ocnc3-c3cc(F)ccc3F)cn12	inactive	inactive	inactive			inactive	inactive	inactive		inactive			inactive	inactive		inactive			
CC[C@@H]([C@H](C)O)n1ncn(-c2ccc(N3CCN(c4ccc(OC[C@@H]5CO[C@@](Cn6cncn6)(c6ccc(F)cc6F)C5)cc4)CC3)cc2)c1=O	inactive		inactive	inactive	inactive		inactive	inactive	inactive	inactive		inactive		inactive	inactive		inactive	inactive	
C[N+]1(C)CCC(OC(=O)C(O)(c2ccccc2)C2CCCC2)C1 (stereo unspecified)	inactive	inactive	inactive			inactive	inactive			inactive	inactive		inactive	inactive		inactive			inactive
COc1ccc2cc([C@H](C)C(=O)O)ccc2c1	inactive	inactive	inactive			inactive						inactive	inactive	inactive		inactive			inactive
CCCCc1oc2ccccc2c1C(=O)c1cc(I)c(OCCN(CC)CC)c(I)c1	inactive	inactive	inactive			inactive						inactive	inactive		inactive	inactive			
Cc1cc(NS(=O)(=O)c2ccc(N)cc2)no1	inactive	inactive	inactive								inactive	inactive	inactive	inactive					inactive
CC(=O)Nc1ccc(O)cc1	inactive	inactive	inactive								inactive	inactive	inactive	inactive					inactive
CN(C)C(=N)N=C(N)N	inactive	inactive	inactive			inactive					inactive	inactive			inactive	inactive			inactive
CC(C)n1c(/C=C/[C@@H](O)C[C@@H](O)CC(=O)O)c(-c2ccc(F)cc2)c2ccccc21	inactive	inactive	inactive			inactive					inactive	inactive		inactive	inactive				
O=C(c1ccccc1)c1ccccc1	inactive	inactive	inactive			inactive		inactive	inactive	inactive	inactive	inactive	inactive	inactive	inactive	inactive			inactive
CC(C)(C(=O)O)c1ccc(C(O)CCCN2CCC(C(O)(c3ccccc3)c3ccccc3)CC2)cc1 (stereo unspecified)	inactive	inactive	inactive			inactive					inactive	inactive	inactive	inactive		inactive			inactive
O=C(c1ccccc1)C1CCCCC1	inactive	inactive		inactive	inactive	inactive	inactive	inactive	inactive	inactive		inactive	inactive	inactive		inactive	inactive	inactive	inactive
CC(C)(C)c1ccc(C(O)CCCN2CCC(C(O)(c3ccccc3)c3ccccc3)CC2)cc1 (stereo unspecified)	inactive	inactive	inactive									inactive	inactive	inactive	inactive				inactive
CN(C)CCOC(c1ccccc1)c1ccccc1 (tested in a mixture with another compound)	inactive	inactive	inactive								inactive		inactive	inactive					inactive
CN(C)C(=O)C(CCN1CCC(O)(c2ccc(Cl)cc2)CC1)(c1ccccc1)c1ccccc1	inactive	inactive	inactive										inactive			inactive			inactive
COC(=O)C1=C(C)NC(C)=C(C(=O)OC)C1c1ccccc1[N+](=O)[O-]	inactive	inactive	inactive								inactive		inactive	68.7 µM (active) and inactive		inactive			
CCCC(=O)Nc1ccc(OCC(O)CNC(C)C)c(C(C)=O)c1 (stereo unspecified)	inactive	inactive	inactive			inactive					inactive		18.8 µM (active)	inactive					inactive
C[C@@H](c1ncncc1F)C(O)(Cn1cncn1)c1ccc(F)cc1F (stereo partly specified)	inactive	inactive		inactive	inactive	inactive	inactive	inactive	inactive		inactive	inactive	inactive	inactive	inactive	inactive		inactive	inactive
Cc1c(C)n(Cc2ccccc2)c2ccc(C(=O)OCCN(C)C)cc12	inactive		inactive	inactive	inactive	inactive	16.3 µM (active)		inactive	inactive	inactive	inactive	inactive				inactive	inactive	
